# Activity calls are given as the source filed them.
# Experiments:
# [1] = test system: Wnt5a (protein binding on small-molecule microarray); test: Wnt5a binders on small-molecule microarray, primary screen, biophysical, 635/667 nm fluorescence (AID 1142); conditions: 635 nm fluorescence, higher = more signal;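 note: fluorescence read at 667 nm with signal to noise per printed feature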
# [2] = cell viability in Huh7 cells, primary screen, cytotoxicity control for HCV replication inhibitor project, CellTiter-Glo luminescence, basal, 48 h (AID 1143); conditions: Huh7 HCV replicon, higher = more signal, called active from +8 up or from −8 down;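 note: Huh7 hepatoma cells carrying a hepatitis C replication reporter with no stimulus; test concentration not given here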
# [3] = CREB reporter modulators without forskolin, primary screen, cell-based, PC12, CRE-LacZ reporter, unstimulated (AID 1145); conditions: no forskolin, luminescence, 4.5 h, higher = more signal, called active from +8 up or from −8 down
# [4] = CREB reporter modulators under forskolin, primary screen, cell-based, PC12, CRE-LacZ reporter, forskolin-stimulated (AID 1146); conditions: luminescence, 4.5 h, higher = more signal, called active from +8 up or from −8 down;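 note: PC12 cells with 6xCRE LacZ reporter stimulated by forskolin 10 µM; beta-galactosidase reporter signal reflecting CREB driven transcription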
# [5] = target: Streptavidin (Streptomyces avidinii) (UniProt P22629); test: streptavidin binders on small-molecule microarray, primary screen, artefact control for SMM compound annotation, biophysical, 635/667 nm fluorescence (AID 1147); conditions: streptavidin binding, higher = more signal;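 note: signal reflects streptavidin binding to arrayed compounds as a control protein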
# Chain of Streptavidin (Streptomyces avidinii) (P22629 whole entry, looked up): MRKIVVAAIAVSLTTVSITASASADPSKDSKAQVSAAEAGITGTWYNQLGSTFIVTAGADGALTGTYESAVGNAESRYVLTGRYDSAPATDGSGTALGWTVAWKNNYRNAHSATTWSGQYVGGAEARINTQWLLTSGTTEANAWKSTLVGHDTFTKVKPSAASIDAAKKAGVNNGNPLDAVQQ
# [6] = small-molecule binders of probe aInhba, primary screen, biochemical, small-molecule microarray, 635/667 nm fluorescence (AID 1148); conditions: higher = more signal;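 note: score merges 667nm spot fluorescence with signal-to-noise for antibody binding to printed compounds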
# Torsin-1A (Homo sapiens) [7] = target: Torsin-1A (Homo sapiens) (UniProt O14656); test: torsin A binders from cell lysate, primary screen, small-molecule microarray, wild-type, 635/667 nm (AID 1149); conditions: COS7 hTOR1A-WT lysate, 635 nm fluorescence, higher = more signal
# Chain of Torsin-1A (Homo sapiens) (O14656 whole entry, looked up): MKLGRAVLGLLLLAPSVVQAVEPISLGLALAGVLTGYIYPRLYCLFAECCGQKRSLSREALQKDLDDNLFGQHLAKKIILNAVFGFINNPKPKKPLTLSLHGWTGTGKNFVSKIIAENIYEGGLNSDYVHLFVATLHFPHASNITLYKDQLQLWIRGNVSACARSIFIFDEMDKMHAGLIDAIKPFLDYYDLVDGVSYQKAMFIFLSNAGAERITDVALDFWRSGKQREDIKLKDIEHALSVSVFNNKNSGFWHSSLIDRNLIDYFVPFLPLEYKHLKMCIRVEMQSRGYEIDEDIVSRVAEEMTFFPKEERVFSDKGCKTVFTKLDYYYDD
# Torsin-1A (Homo sapiens) [8] = target: Torsin-1A (Homo sapiens) (UniProt O14656); test: small-molecule binders of mutant TOR1A in lysate, primary screen, cell lysate, small-molecule microarray, COS7 lysate, 635/667 nm fluorescence (AID 1150); conditions: COS7 hTOR1A mutant lysate, 635 nm fluorescence, higher = more signal;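 note: score pools 667 nm emission and signal to noise measuring lysate protein binding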
# [9] = test system: Sonic hedgehog protein (Shh); test: small-molecule binders of Shh protein, primary screen, biochemical, small-molecule microarray, 635/667 nm fluorescence (AID 1151); conditions: small-molecule microarray binding, 635 nm fluorescence; higher = more signal;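 note: Shh protein binding to compounds spotted on small-molecule microarray slides; score combines spot fluorescence intensity with signal-to-noise across triplicate slides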
# [10] = E. coli DRC41 culture turbidity changes, primary screen, E. coli filamentation inducer project, strain DRC41, OD650, 48 h (AID 1152);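 note: E. coli MC1000 strain DRC41 lacking acrAB efflux pump and sulA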; conditions: E. coli DRC41 (acrAB sulA), higher = more signal, called active from +8 up or from −8 down
# [11] = small-molecule binders of probe aLefty1, primary screen, biochemical, small-molecule microarray, 635/667 nm fluorescence (AID 1153); conditions: higher = more signal;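 note: score merges spot fluorescence with signal-to-noise ratio from the scanned slide images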
# [12] = PSAC antagonists in infected red cells, primary screen, cell-based, P. falciparum Indochina, OD700, 1 h (AID 1154); conditions: P. falciparum Indochina infected RBC osmotic lysis, higher = more signal, called active from +8 up or from −8 down
# [13] = PSAC antagonists in infected red cells, primary screen, cell-based, P. falciparum Indochina, OD700, 2 h (AID 1155);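 note: lysis reports solute entry through the parasite surface anion channel PSAC; channel blockers reduce lysis of infected cells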; conditions: P. falciparum Indochina infected erythrocytes, osmotic lysis OD700; higher = more signal, called active from +8 up or from −8 down
# [14] = osmotic lysis modulators in infected erythrocytes, primary screen, PSAC antagonist project, cell-based, P. falciparum Indochina, OD700, 3 h (AID 1156); conditions: higher = more signal, called active from +8 up or from −8 down
# [15] = PSAC antagonists in infected red cells, primary screen, cell-based, P. falciparum Indochina, OD700, 18 h (AID 1157); conditions: P. falciparum Indochina infected erythrocytes, osmotic lysis OD700, 18 h; higher = more signal, called active from +8 up or from −8 down
# [16] = modulators of S6 phosphorylation in cells, primary screen, cell-based, A549, cytoblot, luminescence, serum-stimulated (AID 1158); conditions: A549 phospho-S6 cytoblot, 5 h, higher = more signal;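 note: serum-stimulated A549 lung adenocarcinoma cells; signal is phosphorylated S6 detected by cytoblot immunostaining with HRP secondary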
# [17] = target: NADPH oxidase 2 (Homo sapiens) (UniProt P04839); test: NOX2-dependent H2O2 signal modulators, primary screen, NOX inhibitor project, cell-based, HEK293-NOX2, PMA-stimulated, Amplex Red fluorescence (AID 1159); conditions: 45 min, higher = more signal, called active from +8 up or from −8 down; note: test concentration not given here
# Chain of NADPH oxidase 2 (Homo sapiens) (P04839 whole entry, looked up): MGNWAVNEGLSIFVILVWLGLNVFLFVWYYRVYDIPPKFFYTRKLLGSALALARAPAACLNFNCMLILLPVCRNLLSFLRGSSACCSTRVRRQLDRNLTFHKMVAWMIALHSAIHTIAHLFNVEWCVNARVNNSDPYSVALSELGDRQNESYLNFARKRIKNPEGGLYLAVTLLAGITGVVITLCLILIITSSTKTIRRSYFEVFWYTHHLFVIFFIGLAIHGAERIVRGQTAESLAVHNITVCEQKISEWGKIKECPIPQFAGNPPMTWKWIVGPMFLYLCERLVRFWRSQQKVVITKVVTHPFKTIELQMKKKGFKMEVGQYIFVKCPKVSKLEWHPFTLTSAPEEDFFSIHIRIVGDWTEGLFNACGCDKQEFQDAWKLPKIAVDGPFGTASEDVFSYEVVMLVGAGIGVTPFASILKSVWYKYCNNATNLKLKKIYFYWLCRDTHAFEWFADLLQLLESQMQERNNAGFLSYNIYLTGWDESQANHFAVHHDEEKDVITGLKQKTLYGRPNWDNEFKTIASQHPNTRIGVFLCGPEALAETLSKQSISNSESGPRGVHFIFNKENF
# [18] = target: NADPH oxidase 4 (Homo sapiens) (UniProt Q9NPH5); test: NOX4-dependent H2O2 signal modulators, primary screen, NOX inhibitor project, cell-based, HEK293-NOX4, tetracycline-induced, Amplex Red fluorescence (AID 1160); conditions: 45 min, higher = more signal, called active from +8 up or from −8 down
# Chain of NADPH oxidase 4 (Homo sapiens) (Q9NPH5 whole entry, looked up): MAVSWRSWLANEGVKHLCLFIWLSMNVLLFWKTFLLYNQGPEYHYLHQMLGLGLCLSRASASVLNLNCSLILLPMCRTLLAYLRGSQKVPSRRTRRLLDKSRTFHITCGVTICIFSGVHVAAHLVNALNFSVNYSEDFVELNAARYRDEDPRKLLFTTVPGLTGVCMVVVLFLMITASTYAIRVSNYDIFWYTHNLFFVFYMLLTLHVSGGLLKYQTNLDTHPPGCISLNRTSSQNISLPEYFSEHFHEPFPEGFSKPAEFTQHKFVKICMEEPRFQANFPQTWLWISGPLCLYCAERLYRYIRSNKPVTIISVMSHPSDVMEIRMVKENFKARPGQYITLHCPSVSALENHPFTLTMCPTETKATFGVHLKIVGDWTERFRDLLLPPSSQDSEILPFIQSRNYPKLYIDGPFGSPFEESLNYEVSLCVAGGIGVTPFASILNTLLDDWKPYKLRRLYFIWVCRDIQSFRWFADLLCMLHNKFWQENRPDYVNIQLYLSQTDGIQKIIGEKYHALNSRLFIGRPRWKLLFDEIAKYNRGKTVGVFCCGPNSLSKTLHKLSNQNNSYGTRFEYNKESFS
# [19] = target: NADPH oxidase 5 (Homo sapiens) (UniProt Q96PH1); test: NOX5-dependent H2O2 signal modulators, primary screen, NOX inhibitor project, cell-based, HEK293-NOX5, Amplex Red fluorescence (AID 1161); conditions: HEK293-NOX5, ionomycin, 45 min, higher = more signal
# Chain of NADPH oxidase 5 (Homo sapiens) (Q96PH1 whole entry, looked up): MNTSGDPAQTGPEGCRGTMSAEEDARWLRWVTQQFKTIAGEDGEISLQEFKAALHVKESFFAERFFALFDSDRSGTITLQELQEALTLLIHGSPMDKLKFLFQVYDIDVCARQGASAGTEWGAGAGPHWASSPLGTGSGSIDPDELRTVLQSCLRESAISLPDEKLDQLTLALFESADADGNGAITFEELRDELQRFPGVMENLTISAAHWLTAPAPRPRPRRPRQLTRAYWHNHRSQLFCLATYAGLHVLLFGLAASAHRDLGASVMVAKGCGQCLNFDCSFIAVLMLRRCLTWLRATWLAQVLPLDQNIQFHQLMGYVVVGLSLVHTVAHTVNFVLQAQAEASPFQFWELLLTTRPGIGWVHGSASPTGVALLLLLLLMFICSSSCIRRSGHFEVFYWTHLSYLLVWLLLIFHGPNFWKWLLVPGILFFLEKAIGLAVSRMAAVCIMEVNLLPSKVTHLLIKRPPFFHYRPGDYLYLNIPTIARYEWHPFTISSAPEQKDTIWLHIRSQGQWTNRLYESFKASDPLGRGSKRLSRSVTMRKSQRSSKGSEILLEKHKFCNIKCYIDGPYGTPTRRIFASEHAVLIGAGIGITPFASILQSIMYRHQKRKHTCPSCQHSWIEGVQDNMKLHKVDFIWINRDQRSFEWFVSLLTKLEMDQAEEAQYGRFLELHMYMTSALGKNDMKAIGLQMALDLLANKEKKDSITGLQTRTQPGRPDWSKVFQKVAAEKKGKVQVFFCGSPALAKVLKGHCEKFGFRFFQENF
# [20] = A549 cell viability effects, profiling panel, calcein-AM fluorescence, 48 h, basal (AID 1162); conditions: higher = more signal; note: test concentration not given here
Structure (SMILES),composite z-score [1],z-score [2],z-score [3],z-score [4],composite z-score [5],composite z-score [6],composite z-score (Torsin-1A (Homo sapiens) [7]),composite z-score (Torsin-1A (Homo sapiens) [8]),composite z-score [9],z-score [10],composite z-score [11],z-score [12],z-score [13],z-score [14],z-score [15],z-score [16],z-score [17],z-score [18],z-score [19],z-score [20]
Cc1ccc(N2C(=O)c3ccccc3[C@](C)(C(=O)NC3CC3)[C@@H]2c2ccc(CO)cc2)nc1,0.119,0.0401 (inactive),-0.619 (inactive),-0.732 (inactive),-0.468,0.0053,0.141,1.06,0.496,1.3 (inactive),-0.0162,0.262 (inactive),-0.236 (inactive),0.151 (inactive),-0.0411 (inactive),0.199,-0.712 (inactive),0.504 (inactive),0.398,0.434
NC(=O)NCC#Cc1ccc2c(c1)[C@]1(C(=O)N2)[C@H](c2ccc(OCCO)cc2)N2[C@H](c3ccccc3)[C@H](c3ccccc3)OC(=O)[C@H]2[C@@H]1C(=O)Nc1nc2ccccc2s1,0.151,-0.0246 (inactive),-0.0246 (inactive),0.625 (inactive),0.453,0.0253,-0.033,0.254,0.0186,2 (inactive),0.122,2.5 (inactive),2.06 (inactive),1.53 (inactive),1.33 (inactive),-0.199,1.43 (inactive),0.57 (inactive),1.16,0.0942
C=CCC(OC(C)=O)[C@@H]1[C@@H](N(Cc2cc3ccccc3o2)C(=O)c2ccc(-c3ccccc3)cc2)c2cc(OCCCO)ccc2N1C(=O)c1ccc(-c2ccccc2)cc1 (stereo not given in full),0.0258,0.267 (inactive),0.6 (inactive),-0.625 (inactive),-0.0123,0.0497,-0.347,0.244,0.224,2.06 (inactive),0.0038,-0.0828 (inactive),0.179 (inactive),-0.0582 (inactive),-0.0337 (inactive),0.436,0.989 (inactive),-1.13 (inactive),0.786,0.0525
CC(C)C[C@@H]1NC(=O)[C@@]23C(=O)N[C@@H](Cc4ccccc4)C2[C@H](C)[C@@]2(C)O[C@H]2C3/C=C/CC/C=C/CNC(=O)[C@@H](C)NC1=O (stereo not given in full),0.298,-2.4 (inactive),2.03 (inactive),-1.16 (inactive),0.0315,-0.16,0.418,-0.0123,1.78,2.61 (inactive),-0.0984,1.31 (inactive),0.548 (inactive),0.224 (inactive),0.5 (inactive),0.595,0.649 (inactive),0.24 (inactive),-0.181,0.421
O=C(NCc1ccccc1)[C@@H]1c2ccccc2C(=O)N(Cc2ccccc2Cl)[C@H]1c1ccc(CO)cc1,0.531,-1.32 (inactive),-0.152 (inactive),-0.918 (inactive),0.527,-0.119,1.1,0.759,1.54,2.17 (inactive),0.139,1.79 (inactive),-0.576 (inactive),-0.0527 (inactive),-1.17 (inactive),0.894,-0.932 (inactive),0.992 (inactive),-0.544,0.703
O=c1n(-c2ccccc2)c(=O)n2n1CC(COc1ccccc1)=C1[C@@H](CCc3ccccc3)OB(O)C[C@@H]12,0.455,-1.84 (inactive),1.58 (inactive),-1.67 (inactive),0.117,0.0756,0.717,-0.0569,1.12,1.63 (inactive),-0.206,2.27 (inactive),-0.302 (inactive),0.622 (inactive),-1.31 (inactive),0.642,-0.513 (inactive),-0.0712 (inactive),-1.03,1.81
CC(C)(C)OC(=O)CC[C@@]1(C(=O)N2CCOCC2)N=C(c2ccc(OCCCO)cc2)O[C@@H]1c1ccccc1,0.674,-1.77 (inactive),1.56 (inactive),-0.257 (inactive),0.3,0.182,1.38,1.46,-0.0953,1.79 (inactive),0.951,20.8 (active),3.95 (inactive),0.794 (inactive),-0.73 (inactive),1.12,-0.261 (inactive),-0.961 (inactive),-0.0438,0.343
CC(C)C(=C=CC[C@H](O)c1ccc(OCCO)cc1)C[C@H](O)COCc1ccccc1,0.317,-3.34 (inactive),12.1 (active),-0.14 (inactive),0.192,-0.0986,1.11,1.42,1.96,0.811 (inactive),0.0751,20.1 (active),4.54 (inactive),1.7 (inactive),0.923 (inactive),-0.474,-0.557 (inactive),-0.142 (inactive),-1.87,0.153

# — PubChem BioAssay
